This passage reports survival results from PubChem BioAssay AID463173 (ICCB-Longwood Screening Facility, Harvard Medical School, 2010).

Structures are written as SMILES. The whole screen tested about 52,000 compounds, of which about 4,300 (8.3%) were called active. Rule as the data show it: active = survival mostly below about 52% (no sharp cut-off); inactive = mostly above about 56%. Many of the other results were omitted from the sample, so actives are more common in it than they were.

In this test the test system is DeltatarO mutant. The test can be described thus: growth inhibition of S. aureus wild type versus tarO mutant, primary screen, teichoic acid synthesis inhibitors, RN4220, OD600 (AID 463173). The conditions noted are these: OD600, 18 h, active compounds read low, screened at 18.75 µg/mL (by protocol).
Regarding `Cc1cccc(C(=O)N2CCc3cc(CNC(=O)CCc4ccccc4)ccc32)c1`, the survival is 60% (inactive).

For the molecule `COc1cccc(CNC(=O)C2(c3cccs3)CCOCC2)c1`, the survival was 92% (inactive).

Turning to `Cc1ccccc1CN(Cc1ccco1)C(=O)c1cc2ccccc2oc1=O`, the survival is 44% (active).

For `COc1ccc(-c2cc(C(F)(F)F)nc(NCc3ccc(Cl)cc3)n2)cc1`, the survival was 3% (active).

As for `COc1ccc(C(=O)c2cn(Cc3ccc(F)cc3)c3c(F)cc(F)cc3c2=O)cc1`, the survival was 103% (inactive).

For `CCc1ccccc1NC(=O)N1CCOc2ccccc21`, the survival is 106% (inactive).

As to `COc1ccc(C)cc1NC(=O)CN1C(=O)CCc2cc(S(=O)(=O)N3CCOCC3)ccc21`, the survival is 94% (inactive).

As to `COc1ccccc1NC(=O)c1c(NCc2sccc2C)sc2c1CCCCC2`, the survival was 85% (inactive).

For `O=C(NCc1ccccc1Cl)c1ccc(Cn2c(=O)c3cccn3c3cccnc32)cc1`, the survival was 103% (inactive).

With `COCCn1nnnc1C(c1ccc2ncccc2c1)N1CCc2ccccc21` (centres undefined), the survival is 98% (inactive).

Consider `O=C(Nc1ccc(Cl)c(-c2nc3cc(Cl)ccc3o2)c1)c1cc2ccccc2o1`, for which the survival was 70% (inactive).

As for `COc1ccc(-c2cc(C(=O)Oc3ccc(C)cc3)c3cc(C)ccc3n2)cc1`, the survival is 22% (active).

For the molecule `COc1ccc2c(Sc3ccc(Cl)cc3)c(C(=O)N3CCC(C)CC3)[nH]c2c1`, the survival is 64% (inactive).

Turning to `CCOC(=O)Nc1ccc2c(c1)OCO2`, the survival was 79% (inactive).

Turning to `COc1ccc(C(=O)Nc2ccc(NC(=O)c3cccs3)cc2)cc1OC`, the survival is 72% (inactive).

In the case of `O=C(NCCc1ccc(Cl)cc1)c1ccc(CS(=O)Cc2cccc(Cl)c2)o1` (centres undefined), the survival was 38% (active).

With `Cc1ccc(-n2nc(C)c3c(C(=O)Nc4ccc(Br)c(C)c4)cc(C)nc32)cc1`, the survival is 101% (inactive).

In the case of `CCc1ccc(-c2cn3c(n2)sc2cc(C(=O)NCC(C)c4ccccc4)ccc23)cc1` (centres undefined), the survival is 69% (inactive).

`Cc1nn(C(C)C(=O)NCc2ccco2)c(=O)c2nn(-c3ccccc3)c(C)c12` (centres undefined): the survival was 37% (active).

For `COc1cc(C(=O)OCc2cc(=O)n3nc(C(C)C)sc3n2)cc(OC)c1OC`, the survival is 99% (inactive).

In the case of `O=C(c1ccc2c(c1)OCO2)c1cn(Cc2ccc(Cl)cc2)c2ccc(F)cc2c1=O`, the survival is 55% (active).

On to `COc1ccc(-c2c(C)c3cc(OC(=O)N4CCOCC4)ccc3oc2=O)cc1OC`, for which the survival is 47% (active).

In the case of `CCS(=O)(=O)c1nc(S(=O)(=O)c2ccc(C)cc2)c(NCC(C)C)s1`, the survival was 95% (inactive).

Regarding `COc1cccc(CNC(=O)CN2C(=O)N(c3cccc(Cl)c3)S(=O)(=O)c3ccccc32)c1OC`, the survival is 72% (inactive).

Take `Cc1cccc(NC(=O)c2c(NC(=O)c3cccs3)sc3c2CCC(C)C3)c1` (centres undefined): the survival is 60% (inactive).

In the case of `COc1ccc(CCNC(=O)c2ccc(Cn3c(=O)c4cccn4c4cccnc43)cc2)cc1OC`, the survival is 48% (active).

Consider `CCCN(CCC)C(=O)Cn1c(=O)n(-c2cccc(C)c2)c(=O)c2c1c1cc(OC)ccc1n2C`, for which the survival was 64% (inactive).

`COC(=O)c1sc(-c2ccccc2)cc1NC(=O)c1cccc(Cl)c1`: the survival is 34% (active).

As to `Cc1oc2ccc(O)c(CN3CCN(Cc4ccccc4)CC3)c2c1C(=O)Nc1ccccc1`, the survival is 68% (inactive).

Turning to `CCOC(=O)c1ccc(NC(=O)c2cc3c(n(-c4ccc(C)cc4)c2=O)CC(C)(C)CC3=O)cc1`, the survival is 153% (inactive).

As to `Cc1cc(N2CCCCC2)nc2ccc(NC(=O)c3cccc(Cl)c3)cc12`, the survival was 0% (active).

For the molecule `Cc1ccc(NC(=O)C(c2ccccc2)N2Cc3ccccc3C2=O)cc1Cl` (centres undefined), the survival was 75% (inactive).

For `CC(C)COc1ccc(C(=O)NCC2OCCc3ccccc32)cc1` (centres undefined), the survival was 51% (inactive).

As for `COc1cccc(NC(=O)c2oc3ccccc3c2C)c1`, the survival is 106% (inactive).

On to `Cc1sc2ncn(CC(=O)N3CCN(c4ccccc4)CC3)c(=O)c2c1S(=O)(=O)N1CCN(c2ncccn2)CC1`, for which the survival is 126% (inactive).

Consider `COC(=O)c1cc2occc2n1Cc1nc(-c2ccccc2F)oc1C`, for which the survival is 102% (inactive).

Take `CCOC(=O)c1c(C)c(-c2ccccc2)n(CC(=O)Nc2cc(C)cc(C)c2)c1C`: the survival was 80% (inactive).

Regarding `N=c1n(CCO)c2ccccc2n1CCOc1ccc(F)cc1`, the survival was 40% (active).

Consider `COCCNC(=O)CSc1c2c(nc3cc(Cl)ccc13)CCCC2`, for which the survival was 71% (inactive).

`Cc1nc2nc(SCC(=O)NC3CCC(C)CC3)nn2c(C)c1Cc1ccccc1Cl` (centres undefined): the survival was 83% (inactive).

Regarding `Cc1nc(-c2ccccc2)sc1-c1ccc(SCC(=O)NCc2ccccc2)nn1`, the survival is 58% (inactive).

For `COc1ccc(CCN2C(=O)c3[nH]nc(-c4ccccc4O)c3C2c2ccc(OC)cc2)cc1` (centres undefined), the survival is 29% (active).

`COc1ccc(NC(=O)c2cc(C)nc3c2c(C)nn3-c2cccc(Cl)c2C)c(OC)c1`: the survival is 88% (inactive).

Take `CCOC(=O)c1c(C)sc(-c2c(-c3cc(C)ccc3C)[nH]c3c2c(=O)n(C)c(=O)n3C)c1O`: the survival is 105% (inactive).

For `CC(C)OCCCn1c(SCC(=O)c2ccccc2)nc2c(sc3ccccc32)c1=O`, the survival is 88% (inactive).

As for `O=C(CCCn1c(=O)c2cccn2c2cccnc21)NCCc1ccc(Cl)cc1`, the survival is 63% (inactive).

Turning to `CCc1ccc(NC(=O)c2cc(S(=O)(=O)N3CCCCC3)c[nH]2)cc1`, the survival is 105% (inactive).

As for `CC(Sc1ncc(S(=O)(=O)c2ccc(C(C)C)cc2)c(N)n1)C(=O)Nc1ccccc1` (centres undefined), the survival is 60% (inactive).

`CCOC(=O)c1c(C)[nH]c(C)c1S(=O)(=O)NCC(=O)N1CCN(c2ccccc2F)CC1`: the survival was 76% (inactive).

In the case of `CCN1C(=O)CC(n2c(C)nc3ccccc32)C1=O` (centres undefined), the survival was 96% (inactive).

For the molecule `Cc1cc(C)cc(NC(=O)Nc2ccc3nc(N4CCN(C)CC4)cc(C)c3c2)c1`, the survival is 117% (inactive).

For the molecule `Cc1ccc(C)c(N2CCN(c3nc4ccccc4n4c(C)nnc34)CC2)c1`, the survival was 77% (inactive).

In the case of `Cc1cccc(NC(=O)c2c(N)sc3c2CCC(C)C3)c1` (centres undefined), the survival is 59% (inactive).

Take `Cc1ccc(NC(=O)Cn2ccn(Cc3ccc(Cl)cc3)c(=O)c2=O)cc1C`: the survival is 111% (inactive).

With `O=C(Cn1ncc2c3ccccc3n(Cc3ccc(Cl)cc3)c2c1=O)NCCC1=CCCCC1`, the survival was 89% (inactive).

For `Cc1ccccc1Cn1nnc2c(=O)[nH]c(C3CCN(C(=O)c4ccccc4)CC3)nc21`, the survival is 17% (active).

`Cc1cccc(C)c1NC(=O)c1nc(S(C)(=O)=O)ncc1N(Cc1ccc(F)cc1)Cc1ccco1`: the survival was 46% (inactive).

Take `Cc1ccc(-n2ncc3c(NCCc4ccccc4)ncnc32)cc1`: the survival is 87% (inactive).

With `O=C(NC1CCCCCC1)c1cc2c(Cl)nc3ccccc3c2s1`, the survival was 116% (inactive).

Turning to `C1=C(c2cccs2)OC(c2cccs2)=CC1c1cccs1`, the survival was 52% (inactive).

With `COC(=O)c1cc2oc3ccccc3c2n1Cc1nc(-c2ccc(Cl)cc2)oc1C`, the survival was 91% (inactive).

On to `O=C(c1ccc2c(c1)OCCO2)N(Cc1cccnc1)c1nc2c(F)cc(F)cc2s1`, for which the survival was 88% (inactive).

For the molecule `COc1cccc(N2CCN(C(=O)c3ccc4nc(N5CCC(C)CC5)sc4c3)CC2)c1`, the survival was 62% (inactive).

In the case of `Cc1cc(C)cc(NC(=O)C2CCN(c3nc4ccccc4nc3C(F)(F)F)CC2)c1`, the survival was 93% (inactive).

Turning to `COC(=O)c1ccc2c(=O)n(CCCCCC(=O)NCc3ccc(Cl)cc3)c(=O)[nH]c2c1`, the survival is 74% (inactive).

With `NC(=O)c1ccc(NC(=O)C2CCN(S(=O)(=O)Cc3ccccc3)CC2)cc1`, the survival is 87% (inactive).

With `O=C(Nc1nnc(S(=O)(=O)N2CCCCCC2)s1)c1ccccc1F`, the survival is 47% (active).

Consider `O=C(COc1ccc(Cl)cc1)Nc1ccc(O)c(-c2nc3ccccc3s2)c1`, for which the survival is 94% (inactive).

As for `CC1CCN(S(=O)(=O)c2ccc3c(c2)oc(=O)n3CC(=O)O)CC1`, the survival was 0% (active).

`Cc1ccc(-n2c(SCC(=O)N3CCC(C)CC3)nc3c([nH]c4ccccc43)c2=O)cc1`: the survival is -5% (active).

In the case of `O=C(CCCCn1c(=O)c2ccccc2n(CC(=O)Nc2ccc(F)cc2F)c1=O)NCc1ccccc1Cl`, the survival was 100% (inactive).

Take `CCOc1ccc(-c2nonc2NC(=O)c2oc3ccc(Br)cc3c2C)cc1`: the survival was 50% (inactive).

On to `COC(=O)c1ccc(-n2c(/C=C\c3cccc(Br)c3)nc3ccccc3c2=O)cc1`, for which the survival was 70% (inactive).

Turning to `CCOC(=O)c1cc2c(=O)n3ccccc3nc2n(CCCOC)c1=NC(=O)c1c(-c2c(F)cccc2Cl)noc1C`, the survival is 54% (inactive).

Turning to `COc1ccc(-c2nc3ccccc3o2)cc1NC(=O)c1ccc(OCC(C)C)cc1`, the survival is 40% (inactive).

`CC(=O)c1c(C)oc2ccc(N(C(=O)Oc3ccccc3)S(=O)(=O)c3ccc(Cl)cc3)cc12`: the survival is 75% (inactive).

For `CCN(CC)CCNC(=O)Cn1ncc2c([nH]c3ccccc32)c1=O`, the survival is 89% (inactive).

As to `Cc1nc(-c2ccc(F)cc2)sc1CCNC(=O)c1ccco1`, the survival was 116% (inactive).

On to `Cc1ccc(N(CC(C)C)S(=O)(=O)c2nnc(NC(=O)c3cccs3)s2)cc1`, for which the survival was 34% (active).

For the molecule `COc1ccccc1N1CCN(C(=O)C2CCCN(S(=O)(=O)c3ccc4c(c3)CCCN4C(C)=O)C2)CC1` (centres undefined), the survival is 88% (inactive).

In the case of `Cc1ccc(S(=O)(=O)NC(C)(C)CN2CCCCC2)cc1`, the survival was 96% (inactive).

As for `Cc1noc(/C=C/c2ccccc2F)c1S(=O)(=O)N1CCC(C(=O)NCc2ccco2)CC1`, the survival was 107% (inactive).

`CN(C)CCN(C(=O)c1ccco1)c1nc2c(F)cc(F)cc2s1`: the survival is 72% (inactive).

On to `CCc1ccc(C2NC(=O)c3[nH]nc(-c4cccc(OC)c4)c32)cc1` (centres undefined), for which the survival is 54% (inactive).

As to `CCCCNC(=O)CCC(=O)NNc1nc2ccccc2c2nc(-c3ccccc3)nn12`, the survival was 78% (inactive).

`CCOC(=O)Cc1c(C)nc2cc(C)nn2c1C`: the survival was 98% (inactive).

`CCOC(=O)c1ccc(NC(=O)CSc2c3c(nc4cc(Cl)ccc24)CCCC3)cc1`: the survival was 68% (inactive).

Regarding `Cc1cn(C)c(CC(=O)Nc2cccc(Cl)c2C)c1C(=O)O`, the survival was 99% (inactive).

With `Cc1cccc(-c2nc3c4ccccc4nc(NCCc4ccccc4)n3n2)c1`, the survival was 7% (active).

For the molecule `CCOc1ccc(NC(=O)c2oc3ccccc3c2NC(=O)c2ccc(OC)cc2OC)cc1`, the survival is 51% (inactive).

Turning to `O=S(=O)(Nc1nc2n(n1)C(c1ccccc1)C=C(c1ccc(Cl)cc1)N2)c1ccccc1` (centres undefined), the survival is 47% (active).

For `CN1CCc2nc3sc(C(=O)Nc4cccc(C#N)c4)c(N)c3cc2C1`, the survival is 54% (active).

In the case of `CCOc1ccc(-c2nonc2NC(=O)c2oc3ccc(C)cc3c2C)cc1OCC`, the survival is 43% (inactive).

On to `CCOC(=O)c1ccccc1NC(=O)CSc1ncc(CO)n1Cc1ccc(C)cc1`, for which the survival was 77% (inactive).
